Assay results: PubChem BioAssay (NCATS)
Results filed as inconclusive are left out. A call without a number means that no potency is given here. Active and inactive are the calls of the source. Calls come from the whole dose curve; as a rule, active = well fitted inhibition curve with a large enough effect; inconclusive = small, poorly fitted or top-dose-only effect; inactive = flat fitted curve, though single readings scatter.

test system: TAB109; test: qHTS profiling for inhibitors of Plasmodium falciparum proliferation (AID 504749); note: nearly all actives have a fitted effect of over 60% in size; settings: P. falciparum in erythrocytes, SYBR Green DNA, 72 h; series mostly up to 28.7 µM
Summary of the method: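 Parasite proliferation within erythrocytes, 72 h exposure. Endpoint: SYBR Green I fluorescence after overnight lysis at room temperature. Controls: 0.29 uM artemisinin, DMSO.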
Potency is the fitted concentration of half-maximal effect.

Row | Compound | Potency
1 | CO[C@H](C(=O)[C@@H](O)[C@@H](C)O)C1Cc2cc3cc(O[C@H]4C[C@@H](O[C@H]5C[C@@H](O)[C@H](O)[C@@H](C)O5)[C@@H](O)[C@@H](C)O4)c(C)c(O)c3c(O)c2C(=O)[C@H]1O[C@H]1C[C@@H](O[C@H]2C[C@@H](O[C@H]3C[C@](C)(O)[C@H](O)[C@@H](C)O3)[C@H](O)[C@@H](C)O2)[C@H](O)[C@@H](C)O1 (some centres not stated) | 141 nM (active)
2 | O=C(O)c1cc(O)c2c(c1)[O][Bi][O]2 | inactive
3 | NC(=O)c1ncn(C2OC(CO)C(O)C2O)n1 (configuration not stated) | inactive
4 | CC[N+](C)(C)Cc1ccccc1Br | inactive
5 | Nc1ncnc2c1ncn2[C@@H]1O[C@H](COP(=O)(O)OP(=O)(O)OP(=O)(O)O)[C@@H](O)[C@H]1O | inactive
6 | CCCC(=O)O[C@]1(C(=O)CCl)[C@H](C)C[C@@H]2[C@H]3CCC4=CC(=O)C=C[C@]4(C)[C@@]3(F)C(=O)C[C@@]21C | 3160 nM (active)
7 | CC(C)(C)C(=O)OCOC(=O)[C@@H]1N2C(=O)[C@@H](N=CN3CCCCCC3)[C@H]2SC1(C)C | inactive
8 | O=S(=O)(O)O | inactive
9 | Cc1ccccc1OCC(O)CNCCOc1ccc(C(N)=O)cc1 (configuration not stated) | inactive
10 | CCCCC/C=C\C/C=C\CCCCCCCC(=O)O | inactive
11 | C[C@@H]1CCC2[C@@H](C)[C@@H](O)O[C@@H]3O[C@@]4(C)CC[C@@H]1[C@@]23OO4 (some centres not stated) | 1 nM (active)
12 | Nc1c(N=Nc2ccc(-c3ccc(N=Nc4cc(S(=O)(=O)O)c5ccccc5c4N)cc3)cc2)cc(S(=O)(=O)O)c2ccccc12 | inactive
